Screens: PubChem, National Center for Advancing Translational Sciences (NCATS)
Mito fusion act: blocks mitochondrial division or promotes mitochondrial fusion; hit rate 0.23% among 320,000; Potency, µM (titrated, usually from 46.1 µM), without a hit: at the top dose growth rescue (activation), most hits filed as activators; AID 485298; S. cerevisiae fusion-defective mutant growth rescue, CellTiterGlo 48 h; also: % of control where 0% means no effect; nearly all actives have a fitted effect of over 45% in size
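Read-out: ATP-based luminescence (CellTiterGlo, 10 min ambient) reporting growth of fusion-defective ts yeast after 48 hours at 37C on glycerol/ethanol YPEG medium in the presence of compound.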
FUS yeast rescue: rescues growth of FUS-expressing yeast; AID 1347120; Potency, µM (series often up to 76.6 µM), actives largely listed as activators; hit rate 0.24% among 390,000; S. cerevisiae FUS-expressing, growth rescue, OD600, 24 h;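 also: plate controls were DMSO vehicle for no effect and reference control for full effect; nearly all actives have a fitted effect of over 55% in size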
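Compound concentration series was pinned onto galactose-induced FUS-expressing yeast seeded at OD 0.005. Plates sat 24hr at 30C; absorbance at 600 nm gave growth. DMSO served as background control.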
TDP-43 yeast inh: TDP-43 toxicity inhibition in yeast. hit rate 1.8% among 410,000. Potency, µM (highest dose often 46.1 µM), without a hit: at the top dose growth rescue (activation), hits mostly activators. TDP-43 expressing yeast growth rescue, BacTiter-Glo, 24 h. AID 652104; also: % of control where 0% means no effect; nearly all actives have a fitted effect of over 50% in size
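In this qHTS, compounds that restore growth of yeast expressing TDP-43 appear as activators. Cells (OD600=0.02, galactose medium, raffinose-pregrown) are incubated with compound 24 hr at 30 deg C and growth is quantified by BacTiter-Glo.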
Abeta rescue: compounds reversing amyloid beta toxicity in yeast. AID 1347071. Potency, µM (titrated, usually from 46.1 µM), most hits filed as activators. yeast expressing A-beta42, growth rescue, OD600, 48 h; response scale: 0% DMSO, 100% iron-clioquinol control. hit rate 0.063% among 410,000; also: nearly all actives have a fitted effect of over 55% in size
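Growth rescue measured by 600 nm absorbance after 48 h yeast culture at 30 C with compound. Values normalized between DMSO and an equimolar ferric chloride plus clioquinol control.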
aSyn yeast inh: inhibitors of alpha-synuclein toxicity in yeast. Yeast expressing alpha-synuclein, growth rescue, BacTiter-Glo, 24 h. Potency, µM (top dose mostly 46.1 µM), inactives show top-dose growth rescue (activation), most hits filed as activators. hit rate 0.14% among 370,000. AID 652106; also: % of control where 0% means no effect; nearly all actives have a fitted effect of over 65% in size
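Galactose-induced alpha-syn yeast (OD600=0.02, raffinose-pregrown) + pinned cpd, 24 hr, 30 deg C; growth by BacTiter-Glo luminescence. Growth restoration scores as activation.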
* = called active by the depositor; i = inactive; ? = inconclusive; . = no result given. Shown are actives, neighbours in structure and some others; about 2.2% of the full set was active somewhere. Calls follow the shape of the dose curve; as a rule, active = well fitted curve in the direction sought with a large enough effect; inconclusive = small, poorly fitted or top-dose-only effect, or another doubt; inactive = no such curve, though single readings can be large; an effect the other way counts as inactive or inconclusive. Potency is read from the fitted curve at half-maximal effect.

SMILES	Mito fusion act	FUS yeast rescue	TDP-43 yeast inh	Abeta rescue	aSyn yeast inh
CCCn1nc(NS(C)(=O)=O)c2cc3cccc(C)c3nc21	-2%	?	35µM*	i	16%
CCCC[C@H]1C2CC(OC(=O)Nc3cc(C)cc(C)c3)C(C2)[C@H]2CCCCN21 (stereo partly drawn)	.	i	.	.	.
N#Cc1cccc(S(=O)(=O)NCCOc2ccccc2F)c1	0%	i	6%	i	-3%
Oc1ccc(/C=N/NC(=S)NCc2ccco2)cc1	-1%	i	6%	i	3%
COc1ccccc1NC(C)C(=O)c1c(C)[nH]c2ccccc12 (stereo not drawn)	.	.	.	.	-23%
N#Cc1cc(-c2ccccc2)nnc1Sc1ccc(Cl)cc1	0%	i	?	i	1%
N#Cc1cccc(OC[C@@H](O)CN2CCC(C(O)(c3ccccc3)c3ccccc3)CC2)c1	.	i	.	.	.
N/C(=N\OC(=O)CC1CCCCC1)c1ccc(Br)cc1	-1%	.	7.9µM*	i	-19%
C=CCn1c(C)cc(C(=O)COC(=O)c2cncc(Br)c2)c1C	10%	i	20µM*	i	19%
CC(=O)Nc1ccc(S(=O)(=O)N2CCN(c3cc(C)ccc3C)CC2)cc1	?	?	28µM*	i	9%
Cc1ccc2nc(NC(=O)c3ccccn3)sc2c1	-7%	i	10µM*	i	7.1µM*
O=C(c1ccc(F)cc1F)N(Cc1ccccn1)CC1CCCO1 (stereo not drawn)	.	i	.	.	.
O=C(OCc1ccccc1)[C@H](Cc1ccccc1)NC(=O)[C@@H]1CC=C[C@@H]2CCN(Cc3ccc(Cl)cc3)C(=O)[C@@H]21	.	i	.	.	.
Cc1nc(-c2ccccn2)nc(SCC(=O)c2ccc(F)cc2)c1Cl	-15%	i	11µM*	i	?
COc1ccc(S(=O)(=O)c2c(SC)nn(Cc3ccccc3C)c2NC(C)=O)cc1	.	i	12%	i	.
Cc1ccccc1OCC(=O)N/N=C/c1ccc([N+](=O)[O-])o1	10%	i	11%	i	5%
CC(C)CC(=O)Nc1sc2c(c1C(=O)O)CCCCC2	15%	i	11µM*	i	-8%
CCOC(=O)N1CCc2c(sc3c2c(=O)n(CCc2ccccc2)c(=O)n3Cc2ccc(F)cc2)C1	.	i	-8%	i	.
COc1ccc(N=Cc2nc(-c3ccco3)oc2O)cc1	10%	i	7.1µM*	i	-7%
Cc1ccccc1NC(=S)NC(=O)/C=C/c1ccco1	-20%	8.9µM*	10µM*	i	-11%
CN(C)c1ccc(/C=C/c2ccc3cc(N)ccc3n2)cc1	.	.	.	.	0%
COc1cc(/C=C/C(=O)c2ccc3c(c2)OCCO3)cc(Br)c1OCC(=O)N(C)C	-33%	?	25µM*	i	11%
COc1ccc(-n2c(-c3cnccn3)n[nH]c2=S)cc1	-2%	i	-19%	i	3.5µM*
C=CCSc1nnc(CCCCCN2C(=O)c3cccc4cccc(c34)C2=O)o1	6%	i	22µM*	i	-9%
Brc1cccc(-c2nc3c4ccccc4ccn3c2Cc2ccsc2)c1	.	i	?	i	0%
SMILES	Mito fusion act	FUS yeast rescue	TDP-43 yeast inh	Abeta rescue	aSyn yeast inh
Oc1ccc(N=Nc2ccccc2)cc1	10%	i	18µM*	i	-15%
COc1ccc(C(=O)C(=O)N2CCC(c3ccccc3)CC2)cn1	.	i	27%	i	16µM*
CC1CCN(C(=O)c2cccc(S(=O)(=O)N3CCN(c4ccccc4)CC3)c2)CC1	18µM*	i	-5%	i	4%
O=C(COC(=O)c1cnccn1)Nc1ccccc1-c1ccccc1	0%	.	19%	i	6%
O=C(CC(NC(=O)c1ccccc1)c1ccccc1)OCc1nc(-c2cccc(Cl)c2)no1 (stereo not drawn)	.	.	.	.	-4%
O=C(c1ccccc1Cl)N1CCC(Oc2cccnc2)CC1	.	i	.	.	.
CC1(Cc2ccc(F)c(Cl)c2)C(=O)Nc2c(Cl)cccc21 (stereo not drawn)	.	i	22µM*	i	3.5µM*
O=C(c1cn(-c2ccccc2)nc1-c1ccc(F)cc1)N1CCCCC1	16µM*	.	18%	i	-5%
CC(C)CSc1nnc(-c2ccco2)n1C	.	i	.	.	.
CN(CCOC(=O)c1cccs1)C1CN(Cc2cn(Cc3ccccc3Cl)nn2)S(=O)(=O)C1 (stereo not drawn)	.	i	.	.	.
CC(=O)CSc1nc(-c2ccccc2)c(-c2ccccc2)o1	-7%	i	16µM*	i	8%
CCN(CC)c1ccc(C2Nc3ccccc3-c3cc(C)nn32)cc1 (stereo not drawn)	.	i	?	i	.
COc1cccc(OC)c1C1=CC(=O)C[C@H](c2ccc3c(c2)OCO3)C1	21%	i	?	i	-6%
CCc1cccc(CC)c1NC(=O)c1cccc(NC(=O)c2ccccc2)c1	6%	i	21%	i	-8%
Cc1ccc(Nc2c(-c3ccc(C)s3)nc3cccc(C)n23)cc1	.	.	.	.	-34%
O=C1CCC(C(=O)Nc2cccc(Br)c2)N1 (stereo not drawn)	1%	i	6%	i	-4%
COc1ccccc1C1NC(c2ccc3c(c2)OCO3)=CC(c2ccccc2O)N1 (stereo not drawn)	.	.	.	.	1%
COc1ccccc1-c1nn(-c2ccccc2)cc1C(=O)N1CCc2ccccc2C1	?	?	23%	i	?
C=CCNC(=S)NC(=O)c1ccc(C)c(Br)c1	7%	i	?	10µM*	-1%
O=C1/C(=C/c2cccc([N+](=O)[O-])c2)CCc2ccccc21	6%	.	22µM*	i	5%
O=C1C=C(c2ccc(CO)cc2)C[C@@H](c2ccc(F)cc2)C1	.	i	35µM*	i	14%
CNc1nc2sc3c(c2c(=O)n1C)CC(C)(C)SC3	?	i	13µM*	i	4%
O=C(OCc1nnc(-c2ccc(Cl)cc2)o1)c1ccc(O)cc1	-2%	i	-15%	i	7%
CCCCc1ccccc1NC(=S)NC1CCCC1	-11%	i	-10%	7.1µM*	-5%
CCN(CC)/[N+]([O-])=N/OCOC(=O)C(C)c1ccc2cc(OC(C)=O)ccc2c1 (stereo not drawn)	.	.	.	.	-4%
CNc1ncnc2c1cnn2-c1ccc(C)c(C)c1	.	i	11µM*	i	.
Cc1ccc(S(=O)(=O)NC(=O)C2(C)CCN2C(=O)C2(c3ccc(Cl)cc3)CCC2)cc1 (stereo not drawn)	.	?	?	i	-7%
O=C(N/N=C/c1c[nH]c2ccccc12)c1cccc(Cl)c1	7%	i	13%	i	-4%
